Results filed as inconclusive are left out. Active and inactive are the calls of the source. Unless noted, calls follow the shape of the dose curve; as a rule, active = well fitted curve in the direction sought with a large enough effect; inconclusive = small, poorly fitted or top-dose-only effect, or another doubt; inactive = no such curve, though single readings can be large; an effect the other way counts as inactive or inconclusive.

Assay [1] in a line: qHTS Assay for Lipid Storage Modulators (AID 1519; calls by dose curve; as to activity change, negative = inhibition: % is scaled to controls: 0 for no effect and ±100 for the full control effect). Conditions: Drosophila S3 cells, BODIPY lipid droplet/cell ratio, laser cytometry, cells loaded with oleic acid; for activity change, negative = inhibition: at 57.5 µM (top of the series). Summed up: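 Cells seeded at 5,000 per well were treated with compounds over a concentration series and loaded with oleic acid (400 uM, as added). Lipid droplet fluorescence (488 nm excitation, 500-530 nm channel) was read by laser-scanning cytometry and normalized to 20 uM Triacsin C.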

Assay [2] addresses DNA repair nuclease/redox regulator APEX1 (Homo sapiens) (UniProt P27695). Nature of the assay: qHTS Validation Assay for Inhibitors of the Human Apurinic/apyrimidinic Endonuclease 1 (APE1) (AID 1705;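 also: TAMRA fluorescence gain over two minutes as APE1 cuts a quenched THF abasic duplex; % is scaled to controls: 0 for no effect and ±100 for the full control effect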). Conditions: purified APE1 endonuclease activity, fluorescence, titration; series mostly up to 57.1 µM. The procedure, abridged: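 Endonuclease activity of human APE1 is followed as dequenching when the enzyme incises a tetrahydrofuran abasic site in a short duplex labelled 5'-TAMRA/3'-BHQ-2 (50 nM final), after 15 min enzyme–compound preincubation at room temperature.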
For orientation: Quantitative high-throughput screening tests each substance at several concentrations.

Assay [3] in a line: Counterscreen for APE1 Inhibitors: Fluorescent Dye Displacement Validation Assay (AID 1707).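 Also: plate controls were ThO with dsDNA and no compound for no effect and ThO without dsDNA for full effect.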 Conditions: fluorescent dye displacement from DNA; series mostly up to 57.1 µM. The procedure, abridged: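 Thiazole Orange (250 nM) bound to 50 nM TAMRA-labelled dsDNA with tetrahydrofuran abasic site; displacement by DNA-binding compounds lowers fluorescence. Buffer 50 mM Tris-HCl pH 7.5, 50 mM NaCl, 2 mM MgCl2, 0.01% Tween-20; endpoint read at 480/540 nm.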
(Counterscreens check selectivity or assay interference.)

A short description of assay [4]: qHTS for differential inhibitors of proliferation of Plasmodium falciparum line 7G8 (AID 1815).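 Also: parasite growth measured after three days of incubation.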 Also: potency is read from the fitted curve at half-maximal effect.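 As to activity change, negative = inhibition: plate controls were vehicle wells for no effect and reference inhibitor wells for full effect.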 The note with it: Plasmodium falciparum 7G8 proliferation inhibition; series mostly up to 28.7 µM.
A short description of assay [5]: qHTS for differential inhibitors of proliferation of Plasmodium falciparum line GB4 (AID 1816).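 Also: parasite growth measured after 72 h incubation.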 Also: potency is read from the fitted curve at half-maximal effect.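 As to activity change, negative = inhibition: 0% = vehicle DMSO and -100% = reference inhibitor.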 The note with it: Potency: Plasmodium falciparum GB4 proliferation inhibition; series mostly up to 28.7 µM.
Assay [6] is described as follows: qHTS for differential inhibitors of proliferation of Plasmodium falciparum line 3D7 (AID 1876). Also: potency is read from the fitted curve at half-maximal effect. The note with it: P. falciparum 3D7 proliferation inhibition; series mostly up to 28.7 µM.
Assay [7] in a line: qHTS for differential inhibitors of proliferation of Plasmodium falciparum line D10 (AID 1877).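 Also: parasites grown with compound for 72 h before DNA staining.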 Also: potency is read from the fitted curve at half-maximal effect.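 As to activity change, negative = inhibition: plate controls were vehicle wells for no effect and reference inhibitor wells for full effect.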 The note with it: series mostly up to 28.7 µM.
A short description of assay [8]: qHTS for differential inhibitors of proliferation of Plasmodium falciparum line Dd2 (AID 1882). Also: nearly all actives have a fitted effect of over 65% in size. Also: potency is read from the fitted curve at half-maximal effect.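 As to activity change, negative = inhibition: plate controls were DMSO vehicle for no effect and 0.29 µM artemisinin for full effect.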 Conditions: Potency: Plasmodium falciparum Dd2 proliferation inhibition; series mostly up to 28.7 µM. Summed up: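 Dd2-infected erythrocytes (0.3% parasitemia, 2.5% hematocrit final) incubated with compound 72 h at 37 C, 5% CO2; lysed with saponin/Triton buffer containing SYBR Green I, incubated overnight in the dark, then read by fluorescence (485/535 nm). Normalized to 0.29 uM artemisinin and DMSO.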

Assay [9] in a line: qHTS for differential inhibitors of proliferation of Plasmodium falciparum line W2 (AID 1883).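 Also: parasites grown with compound for 72 h before lysis and staining.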 Also: potency is read from the fitted curve at half-maximal effect.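 As to activity change, negative = inhibition: 0% = vehicle wells and -100% = control inhibitor wells.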 Conditions: Potency: Plasmodium falciparum W2 proliferation inhibition; series mostly up to 28.7 µM.
Assay [10] is described as follows: qHTS for differential inhibitors of proliferation of Plasmodium falciparum line HB3 (AID 1886).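 Also: parasites grown with compound for 72 h before SYBR Green readout.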 Also: potency is read from the fitted curve at half-maximal effect.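 As to activity change, negative = inhibition: plate controls were vehicle for no effect and reference inhibitor for full effect.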 Conditions: Potency: Plasmodium falciparum HB3 proliferation inhibition; series mostly up to 28.7 µM.
For assay [11], the target named is Ferritin light chain (Equus caballus) (UniProt P02791). Nature of the assay: qHTS Validation Assay for Identification of Novel General Anesthetics (AID 2323). Also: % is scaled to controls: 0 for no effect and ±100 for the full control effect. Conditions: horse apoferritin, anesthetic-site fluorescent probe displacement; series mostly up to 76.9 µM. The procedure, abridged: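 Apoferritin from horse spleen (10 uM) was mixed with 1-aminoanthracene at 50% saturation in PBS, then compounds were added. After 10 min at room temperature, fluorescence was read (ex 380 nm, em 535 nm) and normalized to free-probe and complex controls.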

For assay [12], the target named is ATP-dependent DNA helicase Q1 (Homo sapiens) (UniProt P46063). As to the kind of experiment: qHTS Validation Assay for Inhibitors of RecQ-Like Dna Helicase 1 (RECQ1) (AID 2353).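 Also: plate controls were DMSO vehicle for no effect and enzyme-free control for full effect.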 Conditions: recombinant RECQ1 helicase DNA unwinding assay; series mostly up to 25.6 µM. The procedure, abridged:
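50 nM RECQ1T1 preincubated 15 min with compound in Tris pH 8.0 buffer with MgCl2, DTT, Tween-20 and 2.5 ug/ml poly(dI-dC); started with 200 nM TAMRA/BHQ-2 forked duplex and 2 mM ATP. Unwinding read as fluorescence (525/598 nm), two reads 2 h apart.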

Assay [13] concerns the target RecQ-like DNA helicase BLM (Homo sapiens) (UniProt P54132). As to the kind of experiment: qHTS Validation Assay for Inhibitors of Bloom's syndrome helicase (BLM) (AID 2364).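 Also: plate controls were DMSO vehicle for no effect and enzyme-free control for full effect.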 Conditions: BLM helicase DNA unwinding, fluorescence, in vitro; series mostly up to 57.1 µM. The procedure, abridged: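 50 nM BLM preincubated 15 min at room temperature with compound in pH 8.0 Tris buffer containing 2.5 ug/ml poly(dI-dC); started with 200 nM TAMRA/BHQ-2 forked duplex and 2 mM ATP (final). Unwinding read as TAMRA fluorescence increase, two reads 2 h apart.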

A short description of assay [14]: Cytometric Cell-Based qHTS for Inhibitors of the mTORC1 Signaling Pathway in MEF (Tsc2-/-, p53-/-) Cells (AID 2660).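 Also: percent of cells above a phospho-rpS6 to PI ratio cutoff in each well; plate controls were DMSO for no effect and rapamycin for full effect.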 Conditions: mTORC1 pathway cytometry; series mostly up to 38.3 µM. Summed up:
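Tsc2-/-, p53-/- MEFs (empty vector) exposed to compound 24 h at 37 C, fixed, stained with Alexa-488 anti-phospho-rpS6 Ser235/236 and propidium iodide. Acumen laser scanning; phospho-S6/PI ratio thresholded against 7.5 nM rapamycin, reported as % positive cells.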

Assay [15] is described as follows: High Content Imaging Cell-Based qHTS for Inhibitors of the mTORC1 Signaling Pathway in MEF (Tsc2-/-, p53-/-) Cells (AID 2666).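 Also: percent of cells scored positive for phospho-rpS6 Ser235/236 immunostaining by imaging.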 The note with it: series mostly up to 38.3 µM. The procedure, abridged:
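Phospho-rpS6 (Ser235/236) immunofluorescence, normalized and scored as % positive cells using rapamycin and DMSO controls, was read in empty-vector Tsc2-/-, p53-/- MEFs after 24 h compound exposure at 37 C; propidium iodide counted cells.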

Assay [16] has as its target Endonuclease 4 (Escherichia coli (strain K12)) (UniProt P0A6C1). Nature of the assay: Counterscreen for APE1 Inhibitors: qHTS Validation Assay for Inhibitors of Endonuclease IV (AID 1708). Also: % is scaled to controls: 0 for no effect and ±100 for the full control effect. Conditions: E. coli endonuclease IV, DNA cleavage fluorescence; series mostly up to 57.1 µM. The procedure, abridged:
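E. coli EndoIV at 2 nM final, preincubated 15 min at room temperature with compound, then 50 nM TAMRA/BHQ-2 THF abasic-site duplex added. Buffer: 50 mM Tris-HCl pH 7.5, 50 mM NaCl, 2 mM MgCl2, 1 mM DTT, 0.01% Tween-20. Kinetic fluorescence increase, third minus first read.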

Assay [17] can be described thus: qHTS Assay for Modulators of Human Peripheral Myelin Protein 22 (PMP22) Expression/Activity (AID 1967; active = well fitted curve in the direction sought with a large enough effect in the signal ratio; the % refers to the signal ratio;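 also: 0% = untreated cells and 100% end not stated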). Conditions: Cell-based PMP22 reporter, dual-color luciferase ratio, mouse Pmp22 promoter in mouse Schwann cells; series mostly up to 115 µM. The procedure, abridged:
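Quantitative HTS in a mouse Schwann cell line expressing dual click beetle luciferases: Pmp22 promoter (green) and control EF-alpha promoter (red). After 24h treatment, corrected green/red signal ratio gave %Activity relative to untreated cells.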

The mark [18] stands for this setting: measured here: cell count channel max response.
Setting [19] is: measured here: lipid channel max response.

Ferritin light chain (Equus caballus), sequence (P02791 2-175 limits assumed): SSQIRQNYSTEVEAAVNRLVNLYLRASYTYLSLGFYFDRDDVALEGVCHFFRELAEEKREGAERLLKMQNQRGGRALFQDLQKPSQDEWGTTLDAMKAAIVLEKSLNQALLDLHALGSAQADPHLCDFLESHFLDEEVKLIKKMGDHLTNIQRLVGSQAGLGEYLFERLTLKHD
DNA repair nuclease/redox regulator APEX1 (Homo sapiens), sequence (P27695 whole entry, looked up): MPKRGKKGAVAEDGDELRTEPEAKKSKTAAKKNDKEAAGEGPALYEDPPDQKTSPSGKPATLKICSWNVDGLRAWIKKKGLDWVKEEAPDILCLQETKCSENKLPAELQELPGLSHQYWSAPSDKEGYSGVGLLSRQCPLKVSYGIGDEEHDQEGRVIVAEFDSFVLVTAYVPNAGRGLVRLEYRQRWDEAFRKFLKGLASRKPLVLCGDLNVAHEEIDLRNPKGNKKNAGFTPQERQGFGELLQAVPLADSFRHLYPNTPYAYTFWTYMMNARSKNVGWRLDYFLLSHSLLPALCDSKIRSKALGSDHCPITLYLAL
ATP-dependent DNA helicase Q1 (Homo sapiens), sequence (P46063 whole entry, looked up): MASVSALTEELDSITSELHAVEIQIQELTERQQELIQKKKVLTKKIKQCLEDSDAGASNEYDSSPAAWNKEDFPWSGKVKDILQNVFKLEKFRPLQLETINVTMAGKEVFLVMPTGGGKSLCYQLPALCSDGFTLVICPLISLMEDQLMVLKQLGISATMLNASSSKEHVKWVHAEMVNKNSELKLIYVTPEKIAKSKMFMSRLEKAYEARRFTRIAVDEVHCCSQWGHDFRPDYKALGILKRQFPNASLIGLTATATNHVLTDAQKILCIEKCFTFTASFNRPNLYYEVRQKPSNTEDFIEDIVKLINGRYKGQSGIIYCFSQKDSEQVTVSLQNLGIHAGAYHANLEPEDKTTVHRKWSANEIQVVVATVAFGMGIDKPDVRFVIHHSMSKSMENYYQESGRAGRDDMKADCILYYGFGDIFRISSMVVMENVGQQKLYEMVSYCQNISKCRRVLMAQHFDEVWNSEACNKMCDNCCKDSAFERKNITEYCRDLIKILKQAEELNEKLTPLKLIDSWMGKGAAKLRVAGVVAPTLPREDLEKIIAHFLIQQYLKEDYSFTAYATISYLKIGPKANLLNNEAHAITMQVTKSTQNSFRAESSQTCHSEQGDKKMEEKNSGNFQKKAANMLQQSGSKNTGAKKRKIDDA
RecQ-like DNA helicase BLM (Homo sapiens), sequence (P54132 whole entry, looked up): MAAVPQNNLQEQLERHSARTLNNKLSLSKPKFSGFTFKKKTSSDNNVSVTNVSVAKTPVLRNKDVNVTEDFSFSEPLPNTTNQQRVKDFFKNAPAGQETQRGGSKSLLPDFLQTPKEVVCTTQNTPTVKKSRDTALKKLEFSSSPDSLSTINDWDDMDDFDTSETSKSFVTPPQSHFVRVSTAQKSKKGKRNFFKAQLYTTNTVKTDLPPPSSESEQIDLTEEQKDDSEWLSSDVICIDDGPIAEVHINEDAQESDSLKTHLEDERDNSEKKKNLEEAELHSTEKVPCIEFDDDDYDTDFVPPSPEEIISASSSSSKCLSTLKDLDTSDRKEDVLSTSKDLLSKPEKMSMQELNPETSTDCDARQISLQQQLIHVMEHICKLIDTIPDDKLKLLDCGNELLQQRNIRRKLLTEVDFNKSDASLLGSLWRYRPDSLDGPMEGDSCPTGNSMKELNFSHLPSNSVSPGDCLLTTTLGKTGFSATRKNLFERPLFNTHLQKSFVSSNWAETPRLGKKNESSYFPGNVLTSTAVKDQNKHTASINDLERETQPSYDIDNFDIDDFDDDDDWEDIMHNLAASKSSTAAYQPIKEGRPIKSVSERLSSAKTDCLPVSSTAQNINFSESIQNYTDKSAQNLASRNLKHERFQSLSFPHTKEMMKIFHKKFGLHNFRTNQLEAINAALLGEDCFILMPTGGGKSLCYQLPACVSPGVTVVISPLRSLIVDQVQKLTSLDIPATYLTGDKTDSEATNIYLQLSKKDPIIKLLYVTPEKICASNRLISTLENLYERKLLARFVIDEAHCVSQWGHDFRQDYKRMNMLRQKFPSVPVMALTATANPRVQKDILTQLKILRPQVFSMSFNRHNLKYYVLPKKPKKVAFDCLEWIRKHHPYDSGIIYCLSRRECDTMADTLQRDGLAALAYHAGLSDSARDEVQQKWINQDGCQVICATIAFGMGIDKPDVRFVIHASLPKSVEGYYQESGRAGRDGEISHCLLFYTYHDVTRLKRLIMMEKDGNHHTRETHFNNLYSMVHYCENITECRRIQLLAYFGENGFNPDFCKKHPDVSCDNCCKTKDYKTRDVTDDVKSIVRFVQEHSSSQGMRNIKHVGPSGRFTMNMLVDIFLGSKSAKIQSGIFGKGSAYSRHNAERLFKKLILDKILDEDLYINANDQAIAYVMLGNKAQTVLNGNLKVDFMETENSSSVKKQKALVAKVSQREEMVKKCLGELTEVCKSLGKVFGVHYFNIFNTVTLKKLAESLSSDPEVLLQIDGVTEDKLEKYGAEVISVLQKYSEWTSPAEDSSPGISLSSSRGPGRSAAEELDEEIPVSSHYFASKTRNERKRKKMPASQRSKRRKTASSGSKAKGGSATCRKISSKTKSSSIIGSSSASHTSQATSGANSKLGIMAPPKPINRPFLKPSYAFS

Consider `NCC(CP(=O)(O)O)c1ccc(Cl)cc1` (centres undefined), for which the activity change, negative = inhibition in assay [1] was -3.32% (inactive). Besides, the max response in assay [1] (setting [18]) is -42.3%; in [1] (setting [19]) it was -42.6%. Further, the Potency result in assay [2], in assay [3], in assay [4], in assay [5], in [6] and in [7] was “inactive” each time. Besides, the Potency result in assay [8], in assay [9], in assay [10], in assay [12], in assay [13] and in [14] was “inactive” in each case. Besides, the Potency entry in [15] is “inactive”. Besides, the molecule was called inactive in assay [11].

Consider `COc1ccc2c(c1OC)C(=O)OC2C1c2cc3c(cc2CCN1C)OCO3` (centres undefined), for which, in assay [1], the activity change, negative = inhibition is 1.56% (inactive). Further, the max response in assay [1] (setting [18]) was found to be 61%; in assay [1] (setting [19]), 66.1%. Moreover, the Potency result in assay [2], in assay [3], in [16], in [4], in assay [6] and in [7] was “inactive” throughout. In addition, the Potency result in assay [8], in assay [10] and in assay [12] was “inactive” each time. Further, the molecule was called inactive in [11].

With `c1ccc2cc(CC3=NCCN3)ccc2c1`, in [1], the activity change, negative = inhibition is 1.13% (inactive). Besides, the max response was 29% in assay [1] (setting [18]) and 31.2% in assay [1] (setting [19]). Besides, the Potency result in assay [2], in [3], in [16], in assay [6], in assay [7] and in [8] was “inactive” throughout. For the same molecule, the Potency entry in [10], in assay [12], in assay [13], in [14] and in [15] was “inactive” throughout. Moreover, the results for the Potency in assay [5] and in [9] were 10 µM (active) and 12.6 µM (active), respectively. The result in assay [17] and in assay [11] was inactive.

With `Nc1ccc(CCN2CCN(c3cccc(C(F)(F)F)c3)CC2)cc1`, in [1], the activity change, negative = inhibition is 2.29% (inactive). Also, the values for the max response in [1] (setting [18]) and in assay [1] (setting [19]) were -6.99% and -6.09%, respectively. Further, the Potency result in assay [2], in assay [3], in assay [6], in assay [8], in assay [10] and in [12] was “inactive” each time. Also, the Potency result in assay [14] and in assay [15] was “inactive” each time. Besides, the figures for the Potency in [4] and in assay [9] were 7.94 µM (active) and 10 µM (active), respectively. In addition, the result in assay [11] was inactive.

Turning to `C[C@H](N)CN1CCc2ccc(Br)cc21`, the activity change, negative = inhibition in [1] was 0.866% (inactive). Moreover, the max response in assay [1] (setting [18]) was -15.5%; in assay [1] (setting [19]), -16.4%. Moreover, the Potency entry in [2], in [3], in assay [12], in assay [13], in assay [14] and in assay [15] was “inactive” throughout. In addition, the Potency was 8.91 µM (active) in assay [4]; 1.26 µM (active) in assay [5]; 8.91 µM (active) in assay [6]; 8.91 µM (active) in [8]; 2.24 µM (active) in assay [9]; 11.2 µM (active) in [10]. Further, in assay [11], the result was inactive.

For the molecule `OCc1cnc[nH]1`, the activity change, negative = inhibition in assay [1] was 1.18% (inactive). Besides, the values for the max response in [1] (setting [18]) and in [1] (setting [19]) were 7.21% and 9.78%, respectively. The Potency entry in [2], in assay [3], in [16], in assay [8], in assay [12] and in assay [13] was “inactive” in each case. The Potency entry in assay [14] and in [15] was “inactive” throughout. The Potency is 7.94 µM (active) in assay [5] and 10 µM (active) in assay [10]. The outcome in [11] was inactive.

On to `NC(Cc1ccc(N(CCCl)CCCl)cc1)C(=O)O` (centres undefined), for which, in assay [1], the activity change, negative = inhibition is 5.85% (inactive). In addition, the max response in [1] (setting [18]) is 17.5%; in [1] (setting [19]), 28.4%. For the same molecule, the Potency entry in assay [2], in assay [3], in [16], in assay [12], in [13] and in assay [14] was “inactive” throughout. Further, the Potency result in assay [15] was “inactive”. For the same molecule, the Potency is 10 µM (active) in assay [4]; 11.2 µM (active) in assay [5]; 10 µM (active) in [6]; 12.6 µM (active) in assay [7]; 10 µM (active) in [9]; 12.6 µM (active) in [10]. Besides, in assay [11], the outcome was inactive.
